High-throughput results (PubChem)
TDP1 cell noCPT: qHTS for Inhibitors of human tyrosyl-DNA phosphodiesterase 1 (TDP1): qHTS in cells in absence of CPT. DT40 Tdp1-/- hTDP1 cells, no CPT, ATP luminescence, 48 h. Potency, µM (titrated, usually from 46.2 µM), for inactives: top-dose activity change, negative = growth inhibition, most hits filed as inhibitors. 15% of 420,000 active. AID 686978, 2013; note: potency is the fitted concentration of half-maximal effect; nearly all actives have a fitted effect of over 55% in size
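Seeded 400 DT40-hTDP1 cells/well (vehicle DMSO, no 20 nM CPT); pinned compounds; ≥48 hr at 37 °C; CellTiter-Glo luminescence as viability measure.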
ELG1 DNA repair: blocks ELG1-dependent DNA repair in HEK293T cells | Potency, µM (doses to about 46.1 µM), without a hit: at the highest dose activity change, negative = inhibition, actives largely listed as inhibitors | AID 504467 | HEK293T ELG1-luciferase reporter, luminescence, 16 h; DNA damage induced by 5-fluorouridine | 2.3% of 330,000 active; note: potency is the fitted concentration of half-maximal effect; nearly all actives have a fitted effect of over 55% in size
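Cells (2,000 per well) received 5-fluorouridine plus test compound or DMSO and were incubated 16 hr at 37 °C, 5% CO2. Luciferase activity was read by luminescence 30 min after ONE-Glo addition; signal suppression marked inhibition of damage-induced ELG1 function.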
TDP1 cell CPT: growth inhibition of DT40 Tdp1-/-;hTDP1 cells with camptothecin (screen for TDP1 inhibitors); chicken DT40 Tdp1-/-;hTDP1 cells + 20 nM CPT, ATP luminescence, 48 h; Potency, µM (top dose mostly 46.2 µM), inactives show at the top dose activity change, negative = growth inhibition, most hits filed as inhibitors; 12% of 420,000 active; AID 686979; note: potency is the fitted concentration of half-maximal effect; nearly all actives have a fitted effect of over 55% in size
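Cell growth measured by CellTiter-Glo luminescence after a minimum 48 h, 37 C compound exposure with 20 nM CPT in Tdp1-knockout DT40 cells stably expressing hTDP1, seeded 400/well; qHTS titration format.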
IL1B secr inh: inhibitors of inflammasome signaling (IL-1 beta secretion); AID 743279; THP-1 LPS/ATP IL-1B secretion, AlphaLISA, 16 h; hits give low values; 4.7% of 360,000 active; activity change, % at 57.5 µM; in the data active = activity change below about -50%; inconclusive = mostly about -30% to -49%
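Secreted IL-1B measured by AlphaLISA bead assay after 16 h compound exposure of THP-1 cells; compounds (final up to 57.5 uM) added 1 h before LPS (250 ng/mL) and ATP (1.25 mM) stimulation; lower signal means less secretion.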
HT1080 IDH1KD tx: toxicity to HT-1080 IDH1 knockdown cells (counter line); HT-1080 IDH1 knockdown viability, ATP luminescence, 48 h; Potency, µM (doses to about 46.1 µM), for inactives: at the top dose activity, negative = toxicity, most hits filed as cytotoxic; 2% of 360,000 active; AID 686971;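 note: potency is the fitted concentration of half-maximal effect; 0% = DMSO wells and -100% = cell-free medium wells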
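In this qHTS, HT-1080 cells depleted of IDH1 are exposed for 48 h at 37 °C to compound titrations. Toxicity is scored from CellTiter-Glo luminescence, with DMSO as full viability and medium alone as none.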
HT1080NT lethal: kills 2HG-producing HT-1080-NT fibrosarcoma cells. HT-1080-NT fibrosarcoma viability, CellTiter-Glo ATP luminescence, 48 h. Potency, µM (top dose mostly 46.1 µM), for the others: top-dose activity, negative = less viability, hits mostly cytotoxic. 1.6% of 360,000 active. AID 686970;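 note: NT is the 2HG producing partner of a matched IDH1 knockdown line; potency is the fitted concentration of half-maximal effect; 0% = DMSO-treated cells and -100% = media-only wells without cells; nearly all actives have a fitted effect of over 55% in size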
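Read-out is CellTiter-Glo luminescence after 10 minutes at room temperature, following 48 hours' compound treatment of HT-1080-NT cells (750 cells/well, RPMI, 5% FBS, 37 degrees C).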
Active calls of the source: *; ? = inconclusive; nt = not tested or not shown; [ ] = dose if it differs, or a comment. The list is not random: actives were taken first. Their share in the collection is about 19%. Unless noted, calls come from the whole dose curve; as a rule, active = well fitted curve in the direction sought with a large enough effect; inconclusive = small, poorly fitted or top-dose-only effect, or another doubt; inactive = no such curve, though single readings can be large; an effect the other way counts as inactive or inconclusive. Unless noted, % is set by controls: 0 for no effect and ±100 for the full control effect.

SMILES | TDP1 cell noCPT | ELG1 DNA repair | TDP1 cell CPT | IL1B secr inh | HT1080 IDH1KD tx | HT1080NT lethal
CCOC(=O)C(Oc1ccc2c(-c3ccccc3)cc(=O)oc2c1C)c1ccccc1 (stereo not drawn) | ? | -21% | ? | 2 | 15% | 22%
CCOc1cc2c(C#N)c(N3CCCCC3)nc(N)c2c(N)n1 | ? | 1% | ? | 0 | -19% | -25%
CS(=O)(=O)Nc1ccc(C2=NN(C(=O)c3cccc(F)c3)C(c3cccs3)C2)cc1 (stereo not drawn) | ? | 16µM* | ? | -28 | -13% | -16%
O=C(CN1C(=O)c2cccc3cccc1c23)NC1CCCC1 | ? | 1% | -9% | -5 | -6% | -1%
CC1CCCN(C(=O)CN2CCC(c3nc4ccc(Cl)cc4[nH]3)CC2)C1 (stereo not drawn) | ? | ? | ? | 0 | -1% | 0%
O=C(NCc1ccccc1Br)c1cccc2c1C(=O)c1ccc(-c3ccc(OC(F)(F)F)cc3)cc1S2(=O)=O | 7.3µM* | ? | 8.2µM* | 6 | -3% | -2%
CCCCNC(=O)C1(C)CCCCN1Cc1ccc(OCc2ccccc2)cc1 (stereo not drawn) | 21µM* | nt | 21µM* | -25 | ? | ?
CC(NC(=O)c1cccc(S(=O)(=O)N2CCc3ccccc32)c1)c1ccco1 (stereo not drawn) | 18µM* | 0% | ? | -6 | -6% | -13%
CC1=C(c2ccc(F)cc2)S(=O)(=O)NC1=NCc1ccccc1Cl | -30% | nt | -23% | nt | nt | nt
Cc1onc(-c2ccccc2)c1C(=O)Nc1sccc1C#N | -16% | -18% | -5% | -65* | -23% | -21%
Cc1ccc(S(=O)(=O)c2nnn3c2nc(N2CCCCC2)c2sccc23)cc1 | -18% | nt | -5% | nt | nt | nt
CC(=O)C1=C(O)CC(C)(C)CC1=NCc1nc2ccccc2[nH]1 | 16µM* | 2% | ? | 47 | 20% | 20%
CCc1ccc(NC2CC(=O)N(CCc3ccc(OC)c(OC)c3)C2=O)cc1 (stereo not drawn) | 23µM* | ? | ? | 2 | -7% | -14%
CS(=O)(=O)Nc1cccc(C2=NN(C(=O)c3ccco3)C(c3cccs3)C2)c1 (stereo not drawn) | ? | 6.5µM* | ? | 1 | -14% | -5%
CC(C)(C)c1ccc(C(=O)N2CCC2(C)C(=O)Nc2ccc3[nH]ncc3c2)cc1 (stereo not drawn) | 15µM* | nt | 21µM* | -1 | ? | -8%
CC(NC(=O)CN1C(=O)COc2ccc(Cl)cc21)c1ccccc1 (stereo not drawn) | -18% | nt | -1% | nt | nt | nt
COc1ccc(OC)c2sc(N3CCN(C(=O)CCS(=O)(=O)c4ccc(F)cc4)CC3)nc12 | 21µM* | nt | 18µM* | nt | nt | nt
O=C(c1ccc(Br)o1)N1CCN(CCc2ccncc2)CC1 | -22% | -13% | -10% | 10 | 0% | 0%
CC(C)OCCCN1C(=O)c2[nH]nc(-c3ccccc3O)c2C1c1cccc(OCc2ccccc2)c1 (stereo not drawn) | ? | nt | 10µM* | nt | nt | nt
O=C(COC(=O)COc1ccc(Cl)cc1Br)NC1CC1 | -2% | ? | -11% | 14 | -8% | -5%
Cc1ccc(-c2ccccc2)n1-c1ccc(C(=O)O)cc1 | -10% | 8% | -21% | -8 | 0% | 1%
CCN1/C(=C\C=C2\C(=O)N(c3ccccc3)C(=S)N2C)Sc2ccccc21 | 10µM* | 8% | ? | -3 | 19% | -3%
CN1CCN(C(=S)Nc2ccc(Cl)cc2Cl)CC1 | ? | 14% | -12% | 7 | 10% | 1%
Cc1ccc(F)cc1CNC(=O)c1sc2ncnc(NCC3CCCO3)c2c1C (stereo not drawn) | -26% | nt | 3% | nt | nt | nt
O=C(NCc1cccnc1)C1CCN(S(=O)(=O)c2cccnc2)CC1 | -20% | 13% | -10% | 8 | -1% | -3%
SMILES | TDP1 cell noCPT | ELG1 DNA repair | TDP1 cell CPT | IL1B secr inh | HT1080 IDH1KD tx | HT1080NT lethal
COC(=O)c1ccc(NS(=O)(=O)c2ccc3[nH]c4c(c3c2)CCCC4)cc1 | 6.5µM* | nt | ? | nt | nt | nt
Cc1ccc(-n2ccnc(SCC(=O)NCCc3ccccc3)c2=O)cc1F | 15µM* | 0% | ? | -25 | 12% | 17%
Nc1nc(Nc2ccc(Cl)cc2)nc2ccccc12 | 5.8µM* | ? | 7.3µM* | -119* | -14% | -11%
Cc1cccc(C)c1OCc1cc(C(=O)N(C)Cc2nc3ccccc3[nH]2)no1 | ? | -26% | ? | -14 | -20% | -8%
COc1ccccc1-c1cnc(C(O)c2ccccc2)[nH]1 (stereo not drawn) | ? | nt | -26% | -4 | ? | -7%
Cc1cccc(NC(=O)CSc2cn(CC(=O)N3CCC(C)CC3)c3ccccc23)c1C | 9.2µM* | nt | 23µM* | nt | nt | nt
Cc1cc(NC(=O)c2c(F)cccc2F)n(-c2nc3ccccc3[nH]2)n1 | 11µM* | ? | ? | ? | 10µM* | ?
O=C(O)c1ccccc1Nc1ccccc1C(=O)O | -8% | -2% | -7% | -8 | -13% | -9%[9.24 µM]
Cc1cc(C)cc(NC(=S)NCCN(C2CCCCC2)C2CCCC2)c1 | ? | -20% | ? | -3 | -3% | -6%
CCC1Oc2ccc(C)cc2N(CC(=O)NCc2cccc(OC)c2)C1=O (stereo not drawn) | 10µM* | -21% | ? | -8 | 9% | 4%
Cc1ccc(C(C)C)c(OCC(=O)Nc2ccc(O)c(-c3nc4cc(Cl)ccc4o3)c2)c1 | -7% | nt | 9% | nt | nt | nt
CCN(CC)CCN1CCn2c3c(c4cc(C)ccc42)CCCC31 (stereo not drawn) | 23µM* | 11% | ? | ? | -20% | ?
O=c1c2ccccc2nnn1CSc1ncnc2ccccc12 | ? | 11% | ? | -81* | 2% | 4%
COc1cccc(-n2cc(CNCc3cn(C)nc3-c3ccccc3F)cn2)c1 | 26µM* | -6% | ? | -2 | ? | -26%
Cc1nc(-c2ccccc2)sc1C1(C)CC(c2cccc([N+](=O)[O-])c2)=NO1 (stereo not drawn) | 1% | ? | -2% | -9 | 3% | -2%
